Source: PubChem BioAssay
TrxR1 substrate – qHTS Assay for Substrates of Mammalian Selenoprotein Thioredoxin Reductase 1 (TrxR1): qHTS; Potency, µM (top dose mostly 114 µM), without a hit: at the highest dose activity change, negative = substrate turnover; Thioredoxin reductase 1, cytoplasmic (Rattus norvegicus), O89049; purified TrxR1 substrate turnover, NADPH consumption readout; 390,000 tested, 0.01% active; further: on the % scale 0 is the no-effect control and ±100 the full control effect; nearly all actives have a fitted effect of over 50% in size
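Rat TrxR1, dispensed at 90 nM, was prereduced with 400 uM NADPH (final) for 5 min at ~22 deg C, then incubated with compound 15 min before 400 uM selenite. A first-read NADPH fluorescence drop versus no-compound background flagged substrates.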
Nrf2 inh – Nrf2 qHTS screen for inhibitors | Potency, µM (titrated, usually from 46 µM), inactives show at the highest dose activity change, negative = inhibition, actives largely listed as inhibitors | 360,000 tested, 2.1% active | AID 504444, 2011 | A549 ARE-Fluc reporter, luciferase luminescence, 18-24 h; further: on the % scale 0 is the no-effect control and ±100 the full control effect; nearly all actives have a fitted effect of over 60% in size
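In this cell-based qHTS, ARE-driven firefly luciferase in A549 cells reports Nrf2 activity; the luminescent signal after BugLite lysis is the measured value, with a prior CellTiter-Fluor read for cell health.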
Nrf2 ARE act – qHTS of Nrf2 Activators | AREc32 ARE-luciferase reporter (MCF7-derived line), luminescence, 24 h | Potency, µM (highest dose often 46.1 µM), without a hit: at the top dose activation, hits mostly activators | 410,000 tested, 0.31% active; further: % of control where 0% means no effect; nearly all actives have a fitted effect of over 65% in size
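AREc32 cells carrying an ARE-driven firefly luciferase reporter were seeded at 1000 cells/well in OPTI-MEM with 5% FBS, then exposed to compound for 24 hr at 37 deg C. Luminescence was read with Steady-Glo after 30 min at RT.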
A549 tox – Nrf2 qHTS screen for inhibitors: counterscreen for cytotoxicity; 390,000 tested, 0.16% active; Potency, µM (highest dose often 46 µM), inactives show at the highest dose activity change, negative = cytotoxicity, most hits filed as inhibitors; A549 ARE-Fluc cells, CellTiter-Fluor viability, 18-24 h; AID 504648, 2011; further: on the % scale 0 is the no-effect control and ±100 the full control effect
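A549 ARE-Fluc cells in 5% FBS OPTI-MEM, 5000 cells/well, rested 2 h then exposed to compounds in concentration-response for 18-24 h at 37 °C. Viability by CellTiter-Fluor fluorescence (Ex 405/Em 525) after 30 min; luciferase luminescence (BugLite, 15 min, RT) read afterwards.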
rTrxR1 inhibitor – qHTS Assay for Inhibitors of Mammalian Selenoprotein Thioredoxin Reductase 1 (TrxR1): qHTS; Thioredoxin reductase 1, cytoplasmic (Rattus norvegicus), O89049; recombinant rTrxR1, NADPH fluorescence consumption, selenite substrate; Potency, µM (highest dose often 114 µM), for inactives: at the top dose activity change, negative = inhibition, most hits filed as inhibitors; 390,000 tested, 1% active; further: on the % scale 0 is the no-effect control and ±100 the full control effect; nearly all actives have a fitted effect of over 65% in size
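Rat TrxR1 (90 nM in the dispensed reagent) was pre-reduced with 400 uM NADPH for 5 min at room temperature, then incubated with compound for 15 min. After 400 uM selenite was added, NADPH fluorescence (Ex 340/Em 450 nm) was followed for 8 min.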
GALK inh – qHTS Assay for Inhibitors of Human Galactokinase (GALK) | Potency, µM (series often up to 57.5 µM), for inactives: at the highest dose activity change, negative = inhibition, actives largely listed as inhibitors | Purified GALK, Kinase-Glo residual ATP luminescence | 270,000 tested, 0.007% active | AID 1868, 2009 | P51570; further: on the % scale 0 is the no-effect control and ±100 the full control effect
Target sequence (P51570 whole entry, looked up): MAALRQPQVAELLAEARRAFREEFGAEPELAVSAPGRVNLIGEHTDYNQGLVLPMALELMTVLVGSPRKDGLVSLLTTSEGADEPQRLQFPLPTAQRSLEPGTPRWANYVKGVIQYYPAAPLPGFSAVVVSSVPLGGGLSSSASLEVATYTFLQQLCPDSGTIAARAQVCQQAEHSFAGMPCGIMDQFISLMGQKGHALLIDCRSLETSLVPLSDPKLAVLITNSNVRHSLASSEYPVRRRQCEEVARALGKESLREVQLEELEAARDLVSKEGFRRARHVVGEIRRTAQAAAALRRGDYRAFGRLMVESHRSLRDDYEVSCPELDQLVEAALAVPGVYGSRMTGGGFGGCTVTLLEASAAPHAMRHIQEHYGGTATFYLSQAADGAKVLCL
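ATP-depletion format; final 35 uM ATP, 100 uM D-galactose, 5 nM enzyme; pH 8.0 HEPES/Mg2+ buffer; 60 min RT; luminescence read 10 min after detection reagent.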
An asterisk follows results filed as active; [ ] = remark or other dose. This is a sample that favours compounds with a hit; in the whole collection about 3% have one here. The call rests on the fitted dose curve; in most records, active means well fitted curve in the direction sought with a large enough effect; inconclusive means small, poorly fitted or top-dose-only effect, or another doubt; inactive means no such curve, though single readings can be large; an effect the other way counts as inactive or inconclusive. Potency means the concentration at half of the fitted maximal effect.

Screening COCCCNC(=O)/C=C1\Sc2ccccc2N(Cc2ccccc2F)C1=O returned TrxR1 substrate 1%, Nrf2 inh 3%, Nrf2 ARE act 11µM*, A549 tox 5%, rTrxR1 inhibitor 10% and GALK inh 0%.
`NS(=O)(=O)c1ccc(NCc2c(F)cccc2Cl)cc1` gave TrxR1 substrate -3%, Nrf2 inh -28%, Nrf2 ARE act 3%, A549 tox -4%, rTrxR1 inhibitor -1% and GALK inh 1%.
CCOc1ccc(CNC(=O)c2cc3c(=O)n(C)c4ccccc4c3s2)cc1 was read as TrxR1 substrate 14%, Nrf2 inh 2%, Nrf2 ARE act 1%, A549 tox -3% and rTrxR1 inhibitor 30%.
For O=C(Nc1ccc(Cl)cc1)C1CCN(C(=O)NC2CCCCC2)CC1 the results were TrxR1 substrate 0%, Nrf2 inh -23%, Nrf2 ARE act 0%, A549 tox -4%, rTrxR1 inhibitor 14% and GALK inh -3%.
Screening Cc1ccc2nsnc2c1S(=O)(=O)Nc1cccc2nsnc12 returned TrxR1 substrate -1%, Nrf2 inh -18%, Nrf2 ARE act 0%, A549 tox -18%, rTrxR1 inhibitor 0% and GALK inh 4%.
Screening Cc1ccc(-c2ccc(S(=O)(=O)Nc3cccnc3)cc2)cc1 returned TrxR1 substrate 12%, Nrf2 inh 12µM*, Nrf2 ARE act 3%, A549 tox 0%, rTrxR1 inhibitor 14%[57.1 µM] and GALK inh -4%.
For Cc1cc(Nc2ccc(F)cc2)n2c(nc3ccccc32)c1C#N the results were TrxR1 substrate 2%, Nrf2 inh -13%, Nrf2 ARE act 0%, A549 tox -2% and rTrxR1 inhibitor 11%.
`O=C(CCl)N(c1ccccc1)c1ccccc1` gave TrxR1 substrate 9%[57.1 µM], Nrf2 inh -7%, Nrf2 ARE act -2%, A549 tox -2%, rTrxR1 inhibitor inconclusive and GALK inh -5%.
For Cc1ccc[n+](CC2OCc3ccccc3CO2)c1 the results were TrxR1 substrate 8%[57.1 µM], Nrf2 inh 7.3µM*, Nrf2 ARE act -1%, A549 tox 0%, rTrxR1 inhibitor 8%[57.1 µM] and GALK inh -1%.
For COc1ccc2cc(CNc3ccc(C)cc3)c(=O)n(CC(=O)Nc3ccc(C)cc3Cl)c2c1 the results were TrxR1 substrate 1%, Nrf2 inh inconclusive, Nrf2 ARE act 1%, A549 tox 8% and rTrxR1 inhibitor 5%.
Screening CCOC(=O)C1CCN(C(=O)CS(=O)Cc2nc(-c3ccc(C)cc3)oc2C)CC1 (stereo not given) returned TrxR1 substrate 1%[57.1 µM], Nrf2 inh -18%, Nrf2 ARE act 2%, A549 tox 0%, rTrxR1 inhibitor 14µM* and GALK inh 3%.
CCc1nnc(NC(=O)c2nc(S(=O)(=O)Cc3ccccc3)ncc2Cl)s1 was read as TrxR1 substrate 1%, Nrf2 inh -114%, Nrf2 ARE act 14µM*, A549 tox inconclusive, rTrxR1 inhibitor 45µM* and GALK inh 3%.
Screening O=C1C(Cl)=C(N2CCC(C(=O)O)CC2)C(=O)c2ccccc21 returned TrxR1 substrate -1%, Nrf2 inh -9%, Nrf2 ARE act inconclusive, A549 tox -13%, rTrxR1 inhibitor 1.1µM* and GALK inh inconclusive.
`COc1ccc(Nc2ccc(S(=O)(=O)N3CCCCC3)cc2[N+](=O)[O-])cc1` gave TrxR1 substrate -14%, Nrf2 inh 7.3µM*, Nrf2 ARE act -1%, A549 tox inconclusive, rTrxR1 inhibitor -15% and GALK inh 1%.
`CC(CCC(C)[n+]1cccc(Br)c1)[n+]1cccc(Br)c1` (stereo not given) gave TrxR1 substrate 7% and rTrxR1 inhibitor -5%.
`O=C1CSC(=S)N1/N=C/C=C/c1ccccc1` gave TrxR1 substrate -7%, Nrf2 inh 9%, Nrf2 ARE act 6%, A549 tox 5% and rTrxR1 inhibitor 28µM*.
`CCC1CCC2(CC1)NC(=O)N(CC(=O)Nc1cccc(S(=O)(=O)N(C)c3ccccc3)c1)C2=O` (stereo not given) gave TrxR1 substrate 0%, Nrf2 inh 16µM*, Nrf2 ARE act 2%, A549 tox -1% and rTrxR1 inhibitor 21%.
CCOC(=O)c1ccccc1NC(=O)NC(C)c1c(-n2cccc2)sc(C)c1C (stereo not given) was read as TrxR1 substrate 4%, Nrf2 inh 4%, Nrf2 ARE act 3%, A549 tox 1% and rTrxR1 inhibitor -1%.
Screening CCn1cc(C(=O)N2CCN(c3cc(Cl)ccc3C)CC2)c(=O)c2cc(S(=O)(=O)N3CCOCC3)ccc21 returned TrxR1 substrate -3%, Nrf2 inh 21µM*, Nrf2 ARE act -1%, A549 tox -12% and rTrxR1 inhibitor -3%.
O=C(Cn1cc(SCc2ccc(C(F)(F)F)cc2)c2ccccc21)N1CCOCC1 was read as TrxR1 substrate -12%, Nrf2 inh 8%, Nrf2 ARE act 6%, A549 tox -5% and rTrxR1 inhibitor 17%.
For CCc1ccccc1NC(=O)C(=O)NCCc1sc(-c2cccc(C)c2)nc1C the results were TrxR1 substrate 3%[57.1 µM], Nrf2 ARE act -1%, A549 tox 14% and rTrxR1 inhibitor 31%[57.1 µM].
`O=S(NCc1ccco1)C12CC3CC(CC(C3)C1)C2` (stereo not given) gave TrxR1 substrate 11%, Nrf2 inh -12%, Nrf2 ARE act 0%, A549 tox -5%, rTrxR1 inhibitor 35µM* and GALK inh -4%.
Screening CCOc1ccc2nc(N3CCC(C(=O)Nc4ccccc4CC)CC3)sc2c1 returned TrxR1 substrate -1%, Nrf2 inh -13%, Nrf2 ARE act 4%, A549 tox inconclusive and rTrxR1 inhibitor 9%.
Screening CCCCCCC(=O)N(O)C1CC(=O)N(Cc2ccccc2)C1=O (stereo not given) returned TrxR1 substrate -3%, Nrf2 inh inconclusive, Nrf2 ARE act inconclusive, A549 tox -5%, rTrxR1 inhibitor 5% and GALK inh 0%.
Screening CCN(CC)S(=O)(=O)c1ccc(C)c(NC(=S)N2CCN(C/C=C/c3ccccc3)CC2)c1 returned TrxR1 substrate -3%, Nrf2 inh 12µM*, Nrf2 ARE act 1%, A549 tox -16%, rTrxR1 inhibitor -2% and GALK inh 9%.
